# Data published in PubChem BioAssay (NCI).
# About 83,000 compounds went through this panel and 20% of them were active in at least one assay; those are over-represented in the sample as a whole.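 How to read the values: 0–100, growth inhibition (40 = 60% inhibited); 0, no net growth; -100 to 0, cell death (-40 = 40% of starting cells died; -100 = all dead).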 Unmarked numbers belong to inactive results. The source made the active and inactive calls. The calls were made as follows: active = growth percent below 10; inactive = the rest.
# Key:
# Test in all cases: NCI-60 one-dose screen, 48 h (100 = growth as untreated, 0 = no growth, -100 = all killed)
# Conditions in all cases: 10 µM unless noted
# NCI-H23 lung = system: NCI-H23 lung
# NCI-H226 lung = system: NCI-H226 lung
# HOP-62 NSCLC = system: HOP-62 NSCLC
# NCI-H460 lung = system: NCI-H460 lung
# HOP-92 NSCLC = system: HOP-92 NSCLC
# NCI-H522 lung = system: NCI-H522 lung
# A549/ATCC NSCLC = system: A549/ATCC NSCLC
# 786-0 renal = system: 786-0 renal
# COLO 205 colon = system: COLO 205 colon
# DU-145 prostate = system: DU-145 prostate
# MALME-3M melanoma = system: MALME-3M melanoma
# MDA-MB-231 breast = system: MDA-MB-231 breast
# RXF 393 renal = system: RXF 393 renal
# SF-268 CNS = system: SF-268 CNS
# SF-295 CNS = system: SF-295 CNS
# SF-539 CNS = system: SF-539 CNS
# UACC-257 melanoma = system: UACC-257 melanoma
# M14 melanoma = system: M14 melanoma
# K-562 leukemia = system: K-562 leukemia
# NCI-H322M lung = system: NCI-H322M lung
Compound,growth (NCI-H23 lung),growth (NCI-H226 lung),growth (HOP-62 NSCLC),growth (NCI-H460 lung),growth (HOP-92 NSCLC),growth (NCI-H522 lung),growth (A549/ATCC NSCLC),growth (786-0 renal),growth (COLO 205 colon),growth (DU-145 prostate),growth (MALME-3M melanoma),growth (MDA-MB-231 breast),growth (RXF 393 renal),growth (SF-268 CNS),growth (SF-295 CNS),growth (SF-539 CNS),growth (UACC-257 melanoma),growth (M14 melanoma),growth (K-562 leukemia),growth (NCI-H322M lung) [%]
NS(=O)(=O)c1ccc(CCn2c(SCC(=O)c3ccc(Cl)cc3)nc3ccccc3c2=O)cc1,95.2%,104%,96.1%,105%,109%,96.7%,103%,92.4%,113%,102%,96.4%,95.5%,111%,100%,103%,94.2%,111%,104%,,
COc1cc(-c2csc(NC(=O)c3cc(F)cc(C(F)(F)F)c3)n2)cc(OC)c1OC,49.8%,27.7%,39.3%,19.5%,51.2%,-10.8% (active),64.4%,29.4%,25.5%,14.6%,40.3%,56.5%,11.8%,42.4%,38.1%,26.8%,58.6%,23.6%,8.12% (active),
CC(C)N1C(=O)S/C(=C2/SC(=O)N(C(C)C)C2=O)C1=O,93.8%,102%,111%,102%,74.6%,89.9%,101%,,112%,91.8%,90.4%,76.2%,99.2%,94.8%,101%,86.4%,99%,93%,94.4%,
Cc1cc2nc3c4cc([N+](=O)[O-])ccc4n(CCN(C)C)c3nc2cc1C,-26.8% (active),-25.3% (active),5.3% (active),1.25% (active),-10.7% (active),-17% (active),-45.8% (active),5.9% (active),-42.3% (active),8.55% (active),-40.1% (active),-1.27% (active),-50.6% (active),-0.874% (active),0.581% (active),-14.5% (active),-1.98% (active),-27.3% (active),0.995% (active),
O=C(c1nc2ccccc2[nH]1)C1C(c2ccc(Cl)cc2)C2CC3CCCC[C@H]3N2[C@@]12C(=O)Nc1cc(Cl)ccc12 (some centres not stated),58.6%,58.8%,68.7%,23.1%,46.3%,56.4%,35.2%,48.4%,29.8%,62.1%,43.9%,42.6%,35.7%,42.2%,32.6%,60.6%,45.7%,34.2%,29%,
Cc1cccc(NC(=O)Nc2ccc(-c3ccc4c(c3)NC(=O)/C4=C\c3ccc[nH]3)cc2)c1,61.6%,85.5%,89.8%,26.3%,127%,85.3%,83.6%,103%,96.3%,96.4%,105%,93%,102%,95.2%,66.1%,62.7%,102%,84.9%,82.8%,
CCCCCC(=O)Oc1ccc(/C(=C(\C)c2ccccc2)c2ccc(OCCN3CCCCC3)cc2)cc1,74.9%,93.5%,87.7%,82.1%,91.2%,70.1%,77.5%,69.9%,34.4%,97.2%,68%,95%,82.7%,84.5%,84.2%,59.4%,72.4%,65.9%,20.1%,
CCCNC(=O)Oc1ccc(/C(=C(\C)c2ccccc2)c2ccc(OCCCN(C)C)cc2)cc1,75.6%,102%,78.3%,75.1%,68.2%,79.6%,70%,58.6%,52.8%,89.7%,40.8%,59.4%,71.1%,71.8%,64%,63.9%,8.5% (active),25.2%,11.5%,
O=C(CCN1CCCC1)c1ccc([N+](=O)[O-])cc1,101%,99.1%,98.2%,108%,109%,2.13% (active),101%,,107%,104%,94.9%,102%,107%,101%,97.9%,93.6%,101%,102%,100%,
COc1cc2c(c(OC)c1OC)CCC(c1cccc(NC(=O)c3cccc(Br)c3)c1)O2 (configuration not stated),95.1%,93.7%,99.8%,100%,94%,81%,81.2%,93.7%,98.3%,91.9%,100%,92.6%,87.6%,87.1%,92.5%,97.7%,81.6%,90.5%,88%,
CC(=O)CCC(=O)OCc1cc(=O)c(O)co1,92.8%,109%,105%,112%,105%,96%,101%,99.8%,125%,102%,95.5%,110%,113%,97.7%,103%,110%,99.7%,99.4%,102%,
Cn1ccnc1C(=O)/C=C/c1ccc(CC(=O)NC2CCCCC2)cc1,61.9%,92.8%,56%,26%,75%,52.1%,64.1%,71.3%,67.9%,6.25% (active),92%,65.1%,73.2%,40.9%,77.8%,63.7%,84.8%,89.8%,18%,
CC(=O)Nc1cccc(-c2ccc3c(c2)NC(=O)/C3=C\c2ccc[nH]2)c1,27.8%,52.7%,55.3%,21.6%,80.8%,16.6%,40.4%,59%,38.8%,57.4%,71.7%,34.9%,54.3%,67.5%,32.6%,28.1%,73.2%,39.1%,12.3%,
CCC(=O)Oc1ccc(/C(=C(\C)c2ccccc2)c2ccc(OCCN3CCCCC3)cc2)cc1,,82.9%,76%,72%,86.5%,74.4%,71.1%,67.3%,32.7%,91.5%,79%,91.1%,73.9%,80.3%,86.5%,62.2%,72.1%,,17.1%,82
C[C@H](c1nc2ccc(N)cc2[nH]1)[C@H]1CC[C@H]2[C@@H]3CCC4=CC(=O)CC[C@]4(C)[C@H]3CC[C@]12C,85.8%,91%,96.2%,97.1%,43.9%,84.3%,96.7%,59.4%,81.4%,88.8%,101%,91.5%,44.6%,82.2%,57.1%,53.8%,96.4%,89.5%,,
CCOC(=O)Oc1c(OC)cc(C(=O)c2ccc(OC)c(OC(=O)CCl)c2OC)cc1OC,32.5%,64.5%,16.9%,10.4%,57%,8.85% (active),22.9%,19.2%,94.8%,12.5%,50.8%,33%,-17.9% (active),43.8%,20.7%,-16.9% (active),48.5%,-15% (active),10.4%,
O=S(=O)(NCCCNc1nccc(-c2c(-c3cccc(F)c3)nc3sccn23)n1)c1cccc2ccccc12,66.2%,36.8%,80.7%,19.8%,94.6%,56.3%,45.6%,52.9%,21.5%,49.9%,78.7%,4.05% (active),62.9%,44.5%,34.6%,72.8%,72.9%,42.7%,15.2%,
CC(=O)[C@H]1CCC/C=C/[C@@H]2C[C@H](O)C[C@H]2[C@H](O)/C=C/C(=O)O1,-5.21% (active),-57.6% (active),25.4%,6.67% (active),22.9%,-41.2% (active),20.5%,-48.3% (active),-94.8% (active),25.4%,-11.5% (active),-34.3% (active),-32.8% (active),12.3%,3% (active),18.5%,24.1%,,,
COc1cc(C2C3CC4CCCC[C@H]4N3[C@@]3(C(=O)Nc4cc(Cl)ccc43)C2C(=O)c2nc3ccccc3[nH]2)cc(OC)c1OC (some centres not stated),75.1%,76.1%,90.1%,42%,64.2%,68.2%,43.3%,67%,59.7%,80.5%,56.6%,76.8%,51.1%,67.3%,45.5%,70.1%,61.6%,52%,40.5%,
COc1ccc2[nH]c(O)c(/C=c3/cc4c(c(-c5ccc(F)cc5)n3)=Nc3ccccc3-4)c2c1,67.9%,76.3%,95.5%,41.5%,66.7%,68.5%,75.8%,97.6%,96.6%,76.6%,114%,32.2%,81.5%,79.3%,86.9%,89.5%,113%,92.3%,23.5%,
Oc1ccc(C2c3ccccc3Oc3ccccc32)c2cccnc12,30.3%,4.5% (active),19.8%,2.23% (active),43.1%,25%,12.2%,-18.4% (active),34.8%,31.2%,10.2%,30.2%,5.91% (active),20.2%,13%,10.4%,3.42% (active),-24.5% (active),,
CCCCCOc1ccc(/C=N/Nc2cc(C)nc3ccc(Cl)cc23)cc1,62.5%,88%,29.7%,-63.1% (active),56.7%,-30.6% (active),-8.41% (active),-85.2% (active),-55.9% (active),5.9% (active),-63.8% (active),-77.3% (active),-85.5% (active),72%,-86% (active),-78.2% (active),99.2%,-15.4% (active),-33% (active),
C#Cc1cccc(NC(=O)c2cccc(NC(=O)CCl)c2)c1,-77.6% [8.25 µM] (active),-32% [8.25 µM] (active),-24.9% [8.25 µM] (active),-60.8% [8.25 µM] (active),-65.3% [8.25 µM] (active),-65.8% [8.25 µM] (active),1.7% [8.25 µM] (active),-71.8% [8.25 µM] (active),-53% [8.25 µM] (active),4.82% [8.25 µM] (active),-80.3% [8.25 µM] (active),-80.5% [8.25 µM] (active),-20.9% [8.25 µM] (active),8.4% [8.25 µM] (active),21.9% [8.25 µM],-97.1% [8.25 µM] (active),28.1% [8.25 µM],0.864% [8.25 µM] (active),,
Cc1cc2nc3c4cc(C=O)ccc4n(CCN(C)C)c3nc2cc1C,,-3.6% (active),7.67% (active),0.703% (active),27%,-9.47% (active),6.3% (active),27.5%,-15.9% (active),0.0752% (active),-3.12% (active),24%,19.4%,37.3%,17.1%,21%,11.4%,,5.5% (active),21
CCNc1nc2cc(Nc3ccnc4cc(Cl)ccc34)ccc2o1,66.9%,79.6%,75%,58%,56.8%,61.9%,67.7%,81.7%,72.2%,86.2%,91.7%,64.3%,66.5%,81.1%,55.2%,65.9%,83.5%,,,
CCCOC(=O)N[C@H]1CCc2c(Cl)c(OC)c(OC)c(OC)c2-c2ccc(SC)c(=O)cc21,26.8%,6.58% (active),40.5%,1.99% (active),-2.58% (active),12.3%,22.8%,4.31% (active),0.25% (active),3.02% (active),25.2%,-16.7% (active),24.3%,24.7%,17.5%,3.18% (active),72.4%,-13.6% (active),9.67% (active),
